The structures appear in SMILES notation. Unmarked numbers belong to inactive results. Records with an inconclusive call do not appear. The source made the active and inactive calls. Unless noted, calls come from the whole dose curve.

Drawing on PubChem BioAssay (Tox21), this text covers Potency and outcome for seven compounds.

The nature of experiment [1]: Nuclear factor erythroid 2-related factor 2/antioxidant responsive element (Nrf2/ARE) small molecule agonists: qHTS cell viability counter screen in human keratinocytes (AID 1919968; active = well fitted curve in the direction sought with a large enough effect in the repeat runs; an effect the other way counts as inactive or inconclusive; note: nearly all actives have a fitted effect of over 55% in size). Put shortly: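 Cytotoxicity was multiplexed with the Nrf2/ARE luciferase assay in the same wells. Stably transfected HaCaT keratinocytes were treated with test compounds for 23 h at 37 C. Cell viability was then measured by CellTiter-Fluor fluorescence.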

Experiment [2] has as its target Gonadotropin-releasing hormone receptor (Homo sapiens) (UniProt P30968). The experiment is described as follows: Human gonadotropin-releasing hormone receptor (GnRHR) small molecule agonists, calcium flux assay in GnRHR-HEK293 cells (AID 1920063). Note: nearly all actives have a fitted effect of over 35% in size. Put shortly:
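Agonist activity was measured as intracellular calcium flux in HEK293 cells engineered to stably express human GnRHR. After dye loading for 1 hour at 37 C, compounds in DMSO were added and fluorescence was followed for 3 minutes.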

Experiment [3] addresses KiSS-1 receptor (Homo sapiens) (UniProt Q969F8). As to the kind of experiment: Human kisspeptin (KISS1R) small molecule agonists, calcium flux assay in KISS1R-HEK293 cells (AID 1920064; active = well fitted curve in the direction sought with a large enough effect in the repeat runs; an effect the other way counts as inactive or inconclusive). Put shortly: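 Agonist activity is monitored as intracellular calcium rise in engineered HEK293 cells carrying human KISS1R. Cells are dye-loaded for 1 h at 37 C before compound addition, and fluorescence is recorded for 3 min.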

Experiment [4] is described as follows: G protein-coupled receptor (GPCR) small molecule agonists, calcium flux assay: HEK293 wild type cell line counter screen (AID 1920065). Put shortly:
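Seed cells, incubate 18 h (37 C, 5% CO2); add calcium dye, 1 h at 37 C; pin-transfer compounds, ATP control or DMSO; read fluorescence 480/540 nm each second for 3 min.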

Experiment [5] can be described thus: p53 small molecule agonists, cell-based qHTS assay with human liver microsomes (AID 1963577). Put shortly: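 p53RE-bla cells, 4,000/well, compound added after 5 h, with human liver microsomes 0.5 mg/mL and NADPH 0.5 mg/mL final; 16 h at 37 C, then LiveBLAzer 2 h RT, fluorescence.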
Experiment [6] can be described thus: p53 small molecule agonists, cell-based qHTS assay with rat liver microsomes (AID 1963578). Put shortly:
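p53RE-bla cells, 4,000/well, pre-incubated 5 h, then given compounds plus rat liver microsomes (0.5 mg/mL final) and NADPH (0.5 mg/mL final). Incubation 16 h at 37 C; beta-lactamase reporter read by LiveBLAzer fluorescence after 2 h at room temperature.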

Experiment [7] is described as follows: p53 small molecule agonists, cell-based qHTS assay with human liver microsomes: qHTS cell viability counter screen (AID 1963579). Note: nearly all actives have a fitted effect of over 45% in size. Put shortly:
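p53RE-bla cells, 4,000/well, dosed 5 hours after plating, with human liver microsomes (0.5 mg/mL final) plus NADPH (0.5 mg/mL final), 16 hours at 37 C. Viability read as CellTiter-Glo luminescence after 30 min at room temperature.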

The nature of experiment [8]: p53 small molecule agonists, cell-based qHTS assay with rat liver microsomes: qHTS cell viability counter screen (AID 1963580). Note: nearly all actives have a fitted effect of over 45% in size. Put shortly:
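Counter screen for cytotoxicity under metabolic activation: rat liver microsomes and NADPH, 0.5 mg/mL final each, added with compounds to p53RE-bla HCT-116 cells; 16 h at 37 C, then ATP luminescence read.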

Experiment [9] in a line: p53 small molecule agonists, cell-based qHTS assay: qHTS cell viability counter screen (AID 1963581). Note: nearly all actives have a fitted effect of over 45% in size. Put shortly: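 Viability was counter-screened in parallel with the p53 agonist reporter by measuring intracellular ATP luminescence in the same HCT-116 p53RE-bla wells after 16 h compound treatment at 37 C.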
The nature of experiment [10]: p53 small molecule agonists, cell-based qHTS assay (AID 1963582; active = well fitted activation curve with a large enough effect in the signal ratio in the repeat runs, not every such curve was filed as active; the % refers to the signal ratio). Put shortly:
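Cells carrying a p53-responsive bla reporter are treated with test compounds for 16 h at 37 C; beta-lactamase activity is then detected with LiveBLAzer B/G FRET substrate after 2 h at room temperature.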

Experiment [11] deals with 5-hydroxytryptamine receptor 2A (Homo sapiens) (UniProt P28223). The experiment is described as follows: 5-hydroxytryptamine receptor 2A (HTR2A) small molecule antagonists, cell-based qHTS assay (AID 1963586). Note: nearly all actives have a fitted effect of over 45% in size. Put shortly:
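CHO cells stably expressing human HTR2A were plated for 18 h at 37 C, then loaded with calcium dye for 1 h. Compounds were preincubated 5 min at room temperature before DOI (4 nM solution) was added. Kinetic fluorescence was read for 3 min.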

Experiment [12] shares this target. As to the kind of experiment: 5-hydroxytryptamine receptor 2A (HTR2A) small molecule agonists, cell-based qHTS assay (AID 1963587). Note: nearly all actives have a fitted effect of over 30% in size. Put shortly: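 HTR2A-CHO cells, plated 18 h at 37 C/5% CO2, dye-loaded 1 h at 37 C; compounds in DMSO added by pin tool (agonist mode). Intracellular calcium flux read as kinetic fluorescence on FDSS over 2 min at 1 s intervals.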

The target in experiment [13] is Muscarinic acetylcholine receptor M1 (Homo sapiens) (UniProt P11229). The experiment is described as follows: Cholinergic receptor muscarinic 1 (CHRM1) small molecule agonists, cell-based qHTS assay (AID 1963589). Note: nearly all actives have a fitted effect of over 35% in size. Put shortly: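 Cells were plated and incubated 18 h at 37 C/5% CO2, loaded with calcium dye for 1 h at 37 C, then treated with compounds in DMSO. Fluorescence was recorded kinetically at 1 sec intervals.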

Experiment [14] can be described thus: cAMP Responsive Elements (CRE) small molecule agonists, cell-based qHTS assay (AID 1963590). Note: potency is the fitted concentration of half-maximal effect. Put shortly:
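Cells carrying a CRE-driven beta-lactamase reporter (HEK 293T) are seeded, incubated overnight (18 h), and treated with test compounds for 3 h at 37 C; reporter activity is then detected with a FRET substrate after 2 h at room temperature.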

The target in experiment [15] is Beta-2 adrenergic receptor (Homo sapiens) (UniProt P07550). The experiment is described as follows: Adrenergic beta2 receptor (ADRB2) small molecule antagonists, cell-based qHTS assay (AID 1963592). Note: series mostly up to about 92 µM; nearly all actives have a fitted effect of over 50% in size. Put shortly: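 Assay format: CHO-ADRB2 cells, 18-20hr seeding at 37C/5% CO2, then compound plus 1nM isoproterenol agonist mix for 0.5hr RT. Homogeneous time-resolved fluorescence cAMP detection after 1hr, expressed as 665/615 nm ratio.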

The target of experiment [16] is D(2) dopamine receptor (Homo sapiens) (UniProt P14416). The experiment is described as follows: Dopamine D2 receptor (DRD2) small molecule antagonists, cell-based qHTS assay (AID 1963595; active = well fitted inhibition curve with a large enough effect in the signal ratio in the repeat runs, with a control signal flat; the % refers to the signal ratio; note: potency is the fitted concentration of half-maximal effect). Put shortly: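 Readout: HTRF cAMP, cAMP-d2 competing with cellular cAMP for anti-cAMP cryptate, read after 1 h. Cells: DRD2-HEK293. Conditions: 0.1 mM Ro20-1724, 12 nM quinpirole, 200 nM NKH477, 30 min RT.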

Experiment [17] concerns the target Muscarinic acetylcholine receptor M1 (Homo sapiens) (UniProt P11229). The experiment is described as follows: Cholinergic receptor muscarinic 1 (CHRM1) small molecule antagonists, cell-based qHTS assay (AID 1963588). Note: nearly all actives have a fitted effect of over 40% in size. Put shortly: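 Compounds were tested at 15 concentrations in three independent runs. Dye-loaded CHRM1-CHO cells were exposed 5 min at room temperature before stimulation by acetylcholine added at 50nM. Intracellular calcium was read kinetically on FDSS for 3 min.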

A short description of experiment [18]: cAMP Responsive Elements (CRE) small molecule antagonists, cell-based qHTS assay (AID 1963591; active = well fitted inhibition curve with a large enough effect in the signal ratio in the repeat runs, not every such curve was filed as active; the % refers to the signal ratio). Put shortly:
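Cells (CRE-bla HEK 293T, DMEM with 10% dialyzed FBS and 25 mM HEPES) are seeded and incubated 18 h. Compounds are added with NKH477 agonist at 0.25 uM final for 3 h, then FRET substrate for 2 h.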

For experiment [19], the target named is D(2) dopamine receptor (Homo sapiens) (UniProt P14416). As to the kind of experiment: Dopamine D2 receptor (DRD2) small molecule agonists, cell-based qHTS assay (AID 1963594). Note: nearly all actives have a fitted effect of over 35% in size. Put shortly:
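HEK293 cells stably expressing DRD2 were cultured 24 h at 37 C, then given Ro20-1724 (0.1 mM final) and compounds for 10 min at room temperature. NKH477 (200nM) was then added for 30 min. cAMP was read by HTRF.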

Chain of Beta-2 adrenergic receptor (Homo sapiens) (P07550 whole entry, looked up): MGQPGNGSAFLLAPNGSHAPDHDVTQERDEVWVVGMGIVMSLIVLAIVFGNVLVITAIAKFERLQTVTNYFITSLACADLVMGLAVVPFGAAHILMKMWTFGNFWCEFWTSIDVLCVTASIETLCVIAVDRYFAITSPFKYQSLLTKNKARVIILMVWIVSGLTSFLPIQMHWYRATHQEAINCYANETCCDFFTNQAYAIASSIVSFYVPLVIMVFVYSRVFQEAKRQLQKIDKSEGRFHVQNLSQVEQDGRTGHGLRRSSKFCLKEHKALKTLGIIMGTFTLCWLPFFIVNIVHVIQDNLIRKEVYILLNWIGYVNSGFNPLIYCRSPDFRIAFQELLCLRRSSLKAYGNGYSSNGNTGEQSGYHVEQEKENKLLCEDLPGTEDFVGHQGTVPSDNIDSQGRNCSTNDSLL
Chain of Muscarinic acetylcholine receptor M1 (Homo sapiens) (P11229 whole entry, looked up): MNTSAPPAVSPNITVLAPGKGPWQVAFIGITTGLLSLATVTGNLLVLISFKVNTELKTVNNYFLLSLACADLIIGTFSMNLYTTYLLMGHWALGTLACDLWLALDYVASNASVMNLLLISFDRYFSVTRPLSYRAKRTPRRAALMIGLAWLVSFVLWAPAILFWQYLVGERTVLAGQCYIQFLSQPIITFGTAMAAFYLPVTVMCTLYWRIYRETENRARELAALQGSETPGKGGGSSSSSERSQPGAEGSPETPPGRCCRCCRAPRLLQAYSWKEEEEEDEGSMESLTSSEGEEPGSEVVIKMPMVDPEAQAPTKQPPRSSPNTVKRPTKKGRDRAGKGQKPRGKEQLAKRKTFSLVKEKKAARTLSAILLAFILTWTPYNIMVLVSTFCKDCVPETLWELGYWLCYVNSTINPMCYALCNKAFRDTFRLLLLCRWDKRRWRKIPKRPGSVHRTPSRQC
Chain of KiSS-1 receptor (Homo sapiens) (Q969F8 whole entry, looked up): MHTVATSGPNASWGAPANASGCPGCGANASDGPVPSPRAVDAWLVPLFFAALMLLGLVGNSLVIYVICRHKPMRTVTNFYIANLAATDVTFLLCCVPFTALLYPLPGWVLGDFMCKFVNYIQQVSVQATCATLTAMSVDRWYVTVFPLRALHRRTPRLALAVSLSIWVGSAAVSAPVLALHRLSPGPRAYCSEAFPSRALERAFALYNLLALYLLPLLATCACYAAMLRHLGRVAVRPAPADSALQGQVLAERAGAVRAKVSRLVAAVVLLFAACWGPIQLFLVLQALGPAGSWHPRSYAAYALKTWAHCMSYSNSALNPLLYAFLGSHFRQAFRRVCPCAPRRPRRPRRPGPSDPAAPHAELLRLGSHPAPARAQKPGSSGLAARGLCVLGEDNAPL
Chain of 5-hydroxytryptamine receptor 2A (Homo sapiens) (P28223 whole entry, looked up): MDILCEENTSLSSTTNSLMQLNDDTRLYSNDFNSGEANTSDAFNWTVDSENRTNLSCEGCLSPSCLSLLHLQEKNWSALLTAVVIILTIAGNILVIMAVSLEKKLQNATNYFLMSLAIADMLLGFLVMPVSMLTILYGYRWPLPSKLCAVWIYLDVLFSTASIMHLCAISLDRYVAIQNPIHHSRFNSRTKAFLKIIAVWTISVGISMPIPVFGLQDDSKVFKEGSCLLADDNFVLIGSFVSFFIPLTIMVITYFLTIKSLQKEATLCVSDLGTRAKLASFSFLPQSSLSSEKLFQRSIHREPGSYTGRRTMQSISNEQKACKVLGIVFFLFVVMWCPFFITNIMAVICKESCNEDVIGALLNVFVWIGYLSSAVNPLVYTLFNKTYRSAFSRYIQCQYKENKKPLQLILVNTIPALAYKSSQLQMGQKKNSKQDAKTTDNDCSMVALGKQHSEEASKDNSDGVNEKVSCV
Chain of Gonadotropin-releasing hormone receptor (Homo sapiens) (P30968 whole entry, looked up): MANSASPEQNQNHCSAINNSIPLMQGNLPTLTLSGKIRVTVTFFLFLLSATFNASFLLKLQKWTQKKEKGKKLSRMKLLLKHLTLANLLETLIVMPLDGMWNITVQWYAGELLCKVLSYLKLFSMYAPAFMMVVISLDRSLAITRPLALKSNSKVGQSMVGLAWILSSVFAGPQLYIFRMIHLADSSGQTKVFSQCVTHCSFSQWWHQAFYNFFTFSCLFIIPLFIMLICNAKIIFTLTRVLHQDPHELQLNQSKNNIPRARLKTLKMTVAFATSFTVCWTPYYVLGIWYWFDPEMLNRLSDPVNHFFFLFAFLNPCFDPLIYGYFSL
Chain of D(2) dopamine receptor (Homo sapiens) (P14416 whole entry, looked up): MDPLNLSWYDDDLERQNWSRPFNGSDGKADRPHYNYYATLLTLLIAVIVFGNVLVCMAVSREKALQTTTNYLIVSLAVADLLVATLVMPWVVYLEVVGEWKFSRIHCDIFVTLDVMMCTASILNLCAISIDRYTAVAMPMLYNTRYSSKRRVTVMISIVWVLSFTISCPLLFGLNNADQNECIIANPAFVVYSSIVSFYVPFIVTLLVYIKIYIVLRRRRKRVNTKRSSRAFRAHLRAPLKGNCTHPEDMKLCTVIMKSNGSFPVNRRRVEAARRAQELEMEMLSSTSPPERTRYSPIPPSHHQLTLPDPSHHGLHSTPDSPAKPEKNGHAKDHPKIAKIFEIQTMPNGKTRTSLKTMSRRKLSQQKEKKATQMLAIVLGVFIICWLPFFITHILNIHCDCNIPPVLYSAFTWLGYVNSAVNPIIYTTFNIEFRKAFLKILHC

For `CNC(=O)c1cnn(-c2nc(N)c3ncn([C@@H]4O[C@H](CO)[C@@H](O)[C@H]4O)c3n2)c1`, the Potency result in experiment [1], in [2], in experiment [5], in experiment [6], in experiment [7] and in experiment [8] was “inactive” each time. Also, the Potency result in experiment [9], in [10], in [11], in [12], in experiment [13] and in experiment [15] was “inactive” throughout. The outcome in [3] and in [4] was inactive. Further, the Potency was 11.9 µM (active) in [14] and 1.88 µM (active) in [16].
`c1ccc(-c2nn[nH]n2)cc1`: the Potency result in [1], in [2], in [5], in experiment [6], in [7] and in [8] was “inactive” in each case. Further, the Potency entry in experiment [9], in experiment [10], in [11], in experiment [12], in experiment [17] and in experiment [14] was “inactive” each time. The Potency entry in [18], in experiment [15], in experiment [19] and in experiment [16] was “inactive” each time. Further, the outcome in experiment [3] and in experiment [4] was inactive.
For the compound `COc1ccc([C@@H]2Sc3ccccc3N(CCN(C)C)C(=O)[C@@H]2OC(C)=O)cc1`, the Potency result in experiment [1], in [2], in experiment [5], in experiment [6], in experiment [7] and in [8] was “inactive” in each case. The Potency result in experiment [9], in experiment [10], in [14], in experiment [15] and in [19] was “inactive” throughout. Moreover, the outcome in experiment [3] and in experiment [4] was inactive.
Turning to `CCC(C)(C)C(=O)O`, the Potency entry in experiment [1], in [2], in experiment [5], in experiment [6], in experiment [7] and in experiment [8] was “inactive” in each case. In addition, the Potency result in experiment [9], in [10], in [11], in [12], in [17] and in experiment [13] was “inactive” throughout. The Potency entry in [14], in experiment [18], in [15], in [19] and in experiment [16] was “inactive” each time. The result in experiment [3] and in experiment [4] was inactive.
In the case of `Cc1cc(O)c(C)c(C)c1O`, the Potency entry in experiment [1], in [2], in experiment [5], in experiment [6], in [7] and in [8] was “inactive” each time. For the same compound, the Potency entry in [9], in experiment [10], in experiment [11], in [12], in experiment [13] and in experiment [14] was “inactive” in each case. In addition, the Potency entry in [18], in experiment [19] and in experiment [16] was “inactive” each time. Also, the result in experiment [3] and in [4] was inactive.
`CCCCCCCCCCCc1ccccc1`: the Potency result in [1], in experiment [2], in experiment [5], in experiment [6], in experiment [7] and in experiment [8] was “inactive” throughout. In addition, the Potency result in experiment [9], in [10], in experiment [12], in experiment [17], in experiment [13] and in experiment [14] was “inactive” throughout. Further, the Potency result in experiment [18], in [15], in experiment [19] and in experiment [16] was “inactive” throughout. Moreover, the outcome in experiment [3] and in [4] was inactive.
As for `O=C(Oc1ccccc1C(=O)O)c1ccccc1O`, the Potency entry in experiment [1], in experiment [2], in experiment [5], in experiment [6], in experiment [7] and in [8] was “inactive” throughout. For the same compound, the Potency result in experiment [9], in experiment [10], in experiment [14], in experiment [18], in experiment [15] and in experiment [16] was “inactive” each time. In addition, the outcome in experiment [3] and in experiment [4] was inactive.
